The record followed here is paper PMC5540273 (PLoS ONE, 2017).
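Further: KINOMEscan kinase panel screen.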

The first test concerns T1, RSK4(Kin.Dom.1-N-terminal).
T1 construct: gene RPS6KA6
The following applies: concentration: 1 μM, replicates: in singlicate; n = 1.
For the molecule `Cc1cccc(-c2nc(-c3ccc(S(C)(=O)=O)cc3)sc2-c2ccncc2)c1`, the “%Inh” value was 30%.

With `CN1c2ccc(CNc3ccc(F)cc3)cc2-c2c(cnn2C)S1(=O)=O`, the “%Inh” value is 5%.

As for `O=C1Cc2cc(Nc3nc(NCc4cccc(S(=O)(=O)C(F)(F)F)c4)ncc3C(F)(F)F)ccc2N1`, the “%Inh” value turned out to be 35%.

`COc1cc2c(cc1OC[C@@H](O)CO)ncc1c3ccc(C#N)cc3[nH]c21`: the “%Inh” value came out at 88%.

Turning to `COc1ccc(S(=O)(=O)NC2CCN(c3cc(C)nc(Nc4cccc(C#N)c4)n3)CC2)cc1.O=C(O)C(F)(F)F` [GSK1653539], the “%Inh” value came to 0%.

With `[2H]C([2H])(c1cccc(C(F)(F)F)c1C)n1ccn2c(=O)nc(N3CCOCC3)cc12` [GSK2336394], the “%Inh” value worked out at 0%.

Regarding `Cc1cccc(-c2nc(Nc3ccc4ncsc4c3)c3ccccc3n2)n1` [GW867588], the “%Inh” value came out at 6%.

Consider `COc1cc2ncn(-c3cc(OCc4sccc4Cl)c(C(N)=O)s3)c2cc1OC` [GSK448459], for which the “%Inh” value worked out at 14%.

In the case of `CCc1ccnc(/C=C/c2n[nH]c3cc(Sc4ccccc4C(=O)NC)ccc23)c1`, the “%Inh” value amounted to 18%.

`C[C@@H](Oc1cc(-n2cnc3ccc(NC(=O)NC(C)(C)C)cc32)sc1C(N)=O)c1ccccc1Cl` [GSK346294]: the “%Inh” value came out at 0%.

As for `COc1cc2c(cc1OCCN1CCN(C)CC1)ncc1c3ccc(C#N)cc3[nH]c21`, the “%Inh” value is 67%.

Regarding `COCCNC(=O)c1ccc(-c2cc(C(=O)NC3CC3)cc(F)c2C)cc1` [GW868318], the “%Inh” value is recorded as 41%.

In the case of `COc1cc(Nc2nccc(N3CCC(NC(=O)c4cccc(NC(C)=O)c4)C3)n2)cc(OC)c1OC` (stereo not shown) [GSK1379754], the “%Inh” value came out at 1%.

In the case of `CN1c2ccc(NCc3ccc(F)cc3)cc2-c2c(cnn2C)S1(=O)=O`, the “%Inh” value is 0%.

For the molecule `Cc1nnc(-c2ccc3ncc(-c4ccc(S(C)=O)cc4)n3c2)o1` (stereo not shown), the “%Inh” value turned out to be 0%.

Turning to `O=C(NCCCN1CCOCC1)c1cccc(Nc2nccc(Nc3ccc(Oc4ccccc4)cc3)n2)c1` [GW663929], the “%Inh” value is given as 0%.

In the case of `Cc1cccc(Cn2ccn3c(=O)cc(N4CCOCC4)nc23)c1` [GSK2297542], the “%Inh” value is 0%.

Take `Nc1nc(-c2ccc3c(N)n[nH]c3c2)cc(N2CCCC2)n1` [GSK2227430]: the “%Inh” value is 0%.

Take `Fc1ccc(-c2ncn(CCCN3CCOCC3)c2-c2cccnc2)cc1` [SB-211743]: the “%Inh” value was determined as 20%.

Consider `O=C(NOCC1CC1)c1ccc(F)c(F)c1Nc1ccc(I)cc1Cl`, for which the “%Inh” value was found to be 0%.

Take `NS(=O)(=O)c1cccc(-c2ccc3ncc(N4CCOCC4)nc3c2)c1` [GSK1535721]: the “%Inh” value amounted to 0%.

Take `Cn1ccc2ncnc(Oc3ccc(NC(=O)Nc4ccncc4)c(Cl)c3)c21`: the “%Inh” value amounted to 0%.

`NS(=O)(=O)c1cccc(-c2ccc3nccc(-c4cccc(S(N)(=O)=O)c4)c3c2)c1` [GW867253]: the “%Inh” value was 12%.

As to `CCc1nc(-c2cccc(C)c2)c(-c2ccnc(NCc3ccccc3)c2)s1`, the “%Inh” value was 0%.

As to `O=C(Nc1cccc(-c2nn3ncccc3c2-c2ccnc(Nc3cccc(C(F)(F)F)c3)n2)c1)c1c(F)cccc1F` [GSK299495], the “%Inh” value worked out at 0%.

As to `O=c1cc(N2CCOCC2)nc2n(Cc3cccc(F)c3)ccn12` [GSK2297430], the “%Inh” value was found to be 0%.

Take `O=C1NC(=O)C(N2CCc3ccccc32)=C1c1cccc(Cl)c1` [SB-408010]: the “%Inh” value is recorded as 35%.

With `Cl.Oc1cccc(Nc2ccnc3cc(-c4ccncc4)ccc23)c1` [GW494601], the “%Inh” value is recorded as 0%.

For the molecule `COc1ccc(COc2cc(-n3cnc4ccccc43)sc2C(N)=O)cc1` [GSK1024304], the “%Inh” value was determined as 2%.

Turning to `COc1ccc(Nc2ncc(C#N)c(Nc3ccccc3C(N)=O)n2)cc1N1CCN(C)CC1.Cl` [GSK1558669], the “%Inh” value turned out to be 100%.

For `Cc1cn2c(=O)cc(N3CCOCC3)nc2n1Cc1cccc(Cl)c1Cl` [GSK2334006], the “%Inh” value is listed as 15%.

Consider `N#Cc1c(N2CCOCC2)sc(-c2ccn[nH]2)c1-c1ccc(Cl)cc1`, for which the “%Inh” value is reported as 2%.

For `N#Cc1ccc(-c2cc(-c3c[nH]nc3-c3ccccn3)ccn2)cc1` [GW693028], the “%Inh” value is on record as 0%.

Consider `Cc1nnc(-c2ccc3occ(-c4ccc(C(C)O)cc4)c3c2)o1` (stereo not shown), for which the “%Inh” value stood at 19%.

On to `Cc1c(Cn2c(C)nn3c(=O)cc(N4CCOC(C)C4)nc23)cccc1C(F)(F)F` (stereo not shown) [GSK2344444], for which the “%Inh” value was found to be 1%.

In the next test the test system is T2, RSK4(Kin.Dom.2-C-terminal).
T2 construct: gene RPS6KA6
The following applies: concentration: 1 μM, replicates: in singlicate; n = 1.
For `Cc1cccc(-c2nc(-c3ccc(S(C)(=O)=O)cc3)sc2-c2ccncc2)c1`, the “%Inh” value is 15%.

Take `CN1c2ccc(CNc3ccc(F)cc3)cc2-c2c(cnn2C)S1(=O)=O`: the “%Inh” value is 0%.

For the molecule `O=C1Cc2cc(Nc3nc(NCc4cccc(S(=O)(=O)C(F)(F)F)c4)ncc3C(F)(F)F)ccc2N1`, the “%Inh” value was found to be 0%.

For the molecule `COc1cc2c(cc1OC[C@@H](O)CO)ncc1c3ccc(C#N)cc3[nH]c21`, the “%Inh” value was found to be 18%.

For `COc1ccc(S(=O)(=O)NC2CCN(c3cc(C)nc(Nc4cccc(C#N)c4)n3)CC2)cc1.O=C(O)C(F)(F)F` [GSK1653539], the “%Inh” value was determined as 21%.

As to `[2H]C([2H])(c1cccc(C(F)(F)F)c1C)n1ccn2c(=O)nc(N3CCOCC3)cc12` [GSK2336394], the “%Inh” value came to 21%.

On to `Cc1cccc(-c2nc(Nc3ccc4ncsc4c3)c3ccccc3n2)n1` [GW867588], for which the “%Inh” value worked out at 8%.

Consider `COc1cc2ncn(-c3cc(OCc4sccc4Cl)c(C(N)=O)s3)c2cc1OC` [GSK448459], for which the “%Inh” value is recorded as 20%.

For the molecule `CCc1ccnc(/C=C/c2n[nH]c3cc(Sc4ccccc4C(=O)NC)ccc23)c1`, the “%Inh” value was found to be 12%.

Take `C[C@@H](Oc1cc(-n2cnc3ccc(NC(=O)NC(C)(C)C)cc32)sc1C(N)=O)c1ccccc1Cl` [GSK346294]: the “%Inh” value worked out at 26%.

For the molecule `COc1cc2c(cc1OCCN1CCN(C)CC1)ncc1c3ccc(C#N)cc3[nH]c21`, the “%Inh” value is given as 44%.

In the case of `COCCNC(=O)c1ccc(-c2cc(C(=O)NC3CC3)cc(F)c2C)cc1` [GW868318], the “%Inh” value is recorded as 0%.

As for `COc1cc(Nc2nccc(N3CCC(NC(=O)c4cccc(NC(C)=O)c4)C3)n2)cc(OC)c1OC` (stereo not shown) [GSK1379754], the “%Inh” value came out at 0%.

Turning to `CN1c2ccc(NCc3ccc(F)cc3)cc2-c2c(cnn2C)S1(=O)=O`, the “%Inh” value is 98.7%.

For `Cc1nnc(-c2ccc3ncc(-c4ccc(S(C)=O)cc4)n3c2)o1` (stereo not shown), the “%Inh” value came out at 19%.

With `O=C(NCCCN1CCOCC1)c1cccc(Nc2nccc(Nc3ccc(Oc4ccccc4)cc3)n2)c1` [GW663929], the “%Inh” value came to 20%.

Consider `Cc1cccc(Cn2ccn3c(=O)cc(N4CCOCC4)nc23)c1` [GSK2297542], for which the “%Inh” value came out at 42%.

With `Nc1nc(-c2ccc3c(N)n[nH]c3c2)cc(N2CCCC2)n1` [GSK2227430], the “%Inh” value amounted to 0%.

Turning to `Fc1ccc(-c2ncn(CCCN3CCOCC3)c2-c2cccnc2)cc1` [SB-211743], the “%Inh” value worked out at 0%.

`O=C(NOCC1CC1)c1ccc(F)c(F)c1Nc1ccc(I)cc1Cl`: the “%Inh” value was 0%.

Turning to `NS(=O)(=O)c1cccc(-c2ccc3ncc(N4CCOCC4)nc3c2)c1` [GSK1535721], the “%Inh” value is 0%.

With `Cn1ccc2ncnc(Oc3ccc(NC(=O)Nc4ccncc4)c(Cl)c3)c21`, the “%Inh” value was 0%.

For the molecule `NS(=O)(=O)c1cccc(-c2ccc3nccc(-c4cccc(S(N)(=O)=O)c4)c3c2)c1` [GW867253], the “%Inh” value is recorded as 30%.

Turning to `CCc1nc(-c2cccc(C)c2)c(-c2ccnc(NCc3ccccc3)c2)s1`, the “%Inh” value is 53%.

Regarding `O=C(Nc1cccc(-c2nn3ncccc3c2-c2ccnc(Nc3cccc(C(F)(F)F)c3)n2)c1)c1c(F)cccc1F` [GSK299495], the “%Inh” value amounted to 0%.

For `O=c1cc(N2CCOCC2)nc2n(Cc3cccc(F)c3)ccn12` [GSK2297430], the “%Inh” value is reported as 6%.

For the molecule `O=C1NC(=O)C(N2CCc3ccccc32)=C1c1cccc(Cl)c1` [SB-408010], the “%Inh” value is listed as 11%.

`Cl.Oc1cccc(Nc2ccnc3cc(-c4ccncc4)ccc23)c1` [GW494601]: the “%Inh” value is 29%.

For the molecule `COc1ccc(COc2cc(-n3cnc4ccccc43)sc2C(N)=O)cc1` [GSK1024304], the “%Inh” value was 23%.

Take `COc1ccc(Nc2ncc(C#N)c(Nc3ccccc3C(N)=O)n2)cc1N1CCN(C)CC1.Cl` [GSK1558669]: the “%Inh” value is reported as 50%.

Consider `Cc1cn2c(=O)cc(N3CCOCC3)nc2n1Cc1cccc(Cl)c1Cl` [GSK2334006], for which the “%Inh” value was 13%.

With `N#Cc1c(N2CCOCC2)sc(-c2ccn[nH]2)c1-c1ccc(Cl)cc1`, the “%Inh” value is given as 10%.

Turning to `N#Cc1ccc(-c2cc(-c3c[nH]nc3-c3ccccn3)ccn2)cc1` [GW693028], the “%Inh” value was determined as 28%.

For `Cc1nnc(-c2ccc3occ(-c4ccc(C(C)O)cc4)c3c2)o1` (stereo not shown), the “%Inh” value amounted to 7%.

As to `Cc1c(Cn2c(C)nn3c(=O)cc(N4CCOC(C)C4)nc23)cccc1C(F)(F)F` (stereo not shown) [GSK2344444], the “%Inh” value is on record as 17%.
